Out of some 16,000 compounds screened, about 5,100 (32%) were called active. Inconclusive results (about 25%) are left out. Calls follow the shape of the dose curve; as a rule, active = well fitted curve in the direction sought with a large enough effect; inconclusive = small, poorly fitted or top-dose-only effect, or effect the other way; inactive = no such curve, though single readings can be large or run the other way. This is one part of the list.
Molecular target: Cytochrome P450 3A4 (Homo sapiens) (UniProt P08684)
Sequence (P08684 whole entry, looked up): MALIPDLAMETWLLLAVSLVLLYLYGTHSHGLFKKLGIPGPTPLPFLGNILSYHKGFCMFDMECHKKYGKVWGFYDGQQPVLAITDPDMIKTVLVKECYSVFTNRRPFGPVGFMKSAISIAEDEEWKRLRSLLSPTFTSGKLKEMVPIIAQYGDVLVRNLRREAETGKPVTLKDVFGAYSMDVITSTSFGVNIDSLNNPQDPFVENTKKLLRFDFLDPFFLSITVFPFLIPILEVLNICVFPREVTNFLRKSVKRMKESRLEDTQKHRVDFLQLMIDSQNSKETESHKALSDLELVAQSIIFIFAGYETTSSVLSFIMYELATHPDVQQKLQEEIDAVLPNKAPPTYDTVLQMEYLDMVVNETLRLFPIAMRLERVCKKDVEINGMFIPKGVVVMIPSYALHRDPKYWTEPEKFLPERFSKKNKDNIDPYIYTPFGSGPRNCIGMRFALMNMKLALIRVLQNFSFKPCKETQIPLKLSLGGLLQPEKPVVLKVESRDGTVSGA
Experiment: Cytochrome panel assay with activity outcomes
Settings: recombinant CYP, pro-luciferin dealkylation, luminescence, p450-cyp3a4; series mostly up to 57.1 µM; activity, negative = inhibition: at the top concentration
Protocol: The P450 gene superfamily is involved in the metabolism and clearance of xenobiotics. This assay used various human CYP P450 isozymes to measure the dealkylation of various pro-luciferin substrates to luciferin. The luciferin is then measured by luminescence after the addition of a luciferase detection reagent. Pro-luciferin substrate concentration in the assay was equal to its KM for its CYP P450 isozyme. Inhibitors and some substrates limit the production of luciferin, and decrease measured luminescence.
NCGC Assay Protocol Summary:
1, Reagent, 2 uL, Isozyme and Pro-Luciferin
2, Library compounds, 23 nl, 40 uM to 0.24 nM dilution series
3, Controls, 23 nl, Isozyme specific inhibitor
4, Reagent, 2 uL, NADPH regeneration solution
5, Incubation time, 60 min, Isozyme specific temperature
6, Reagent, 4ul, Detection reagent
7, Incubation time, 20 min, Isozyme specific temperature
8, Detection, 1 sec, ViewLux luminescent read
The luciferase-based P450-GloTM Screening Systems were obtained from Promega (Madison, WI) for CYP 1A2 (V9770), CYP 2C9 (V9790), CYP2 C19 (V9880), CYP 2D6 (V9890), and CYP 3A4 Luciferin-PPXE (V9910) and were adapted for 1,536-well microplates and an automated protocol. The control compounds furafylline for 1A2 (F124), sulfaphenazole for CYP 2C9 (S0758), ketoconazole for CYP 2C19 (K1003), quinidine for 2D6 (Q3625), and ketoconazole for 3A4 (K1003) were purchased from Sigma Aldrich (St. Louis, MO). Recombinant P450 enzymes were obtained from baculovirus constructs expressed in insect cells (BD/Gentest).
Medium-binding white solid Kalypsys plates used. Mixtures kept on ice. 1A2: 10 nM 1A2, 100 uM Luc-ME, 100 mM KPO4; 2C9: 10 nM 2C9, 100 uM Luc-H, 25 mM KPO4; 2C19: 5 nM 2C19, 10 uM Luc-H EGE, 50 mM KPO4; 2D6: 5 nM 2D6, 30 uM Luc-ME EGE, 100 mM KPO4; 3A4: 10 nM, 25 uM Luc-PPXE. All amounts are reflected in their final concentration, working concentration is 2x.
NADPH regeneration solution: 1.3 mM NADP+, 3.3 mM glucose-6-phosphate, 3.3 mM MgCl2, 0.4 U/mL glucose-6-phosphate dehydrogenase for all isozymes, 200 mM KPO4 for 3A4. Mixture prepared at RT but kept on ice during automated run.
RT incubation in auxilliary plate hotel for 1A2, 2D6, and 3A4; 37C for 2C9 and 2C19.
Keywords: P450, CYP1A2, CYP2C19, CYP2C9, CYP2D6, CYP3A4, Luciferase, MLSMR, MLSCN, NIH Roadmap, qHTS, NCGC
% is scaled to controls: 0 for no effect and ±100 for the full control effect.

activity, negative = inhibition, inactive:
CCSc1nc2c(c(=O)[nH]1)C(c1ccccn1)C1=C(CC(C)(C)CC1=O)N2 (configuration not stated) -27.4%, COC(=O)CNC(=O)/C=C/c1ccc(OC)cc1 -5.5%, COCCCNC(=O)/C=C/c1ccc(Cl)cc1 -5.86%, CCn1c(SCc2ccc(C#N)cc2)nnc1-c1ccc(S(=O)(=O)N2CCCCC2)cc1 16.3%, COC(=O)CSc1nc(C)cc(C(F)(F)F)c1C#N -14.9% [at 2.29 µM], CCOc1[nH]n(-c2ccc(Cl)cc2)c(=O)c1C=Nc1ccc(Cl)cc1 -6.06%, COc1cc(NC(=O)c2c(F)cccc2F)nc(OC)n1 -27.2%, CC#CCCCC(=O)Nc1ccc(C(=O)O)cc1 -7.69%, CN(C)/C=C/C(=O)c1ccc(Cl)cc1 -19.9%, O=C(Nc1ccccn1)c1ccco1 10.3%, O=C(O)CNC(=O)c1ccccc1O -5.63% [at 11.4 µM], NS(=O)(=O)c1cccc2c1c([N+](=O)[O-])cc1[nH]c(=O)c(=O)[nH]c12 -7.86%, CSc1nc(N)c2ncn([C@@H]3O[C@@H](COP(=O)(O)OP(=O)(O)O)[C@@H](O)[C@H]3O)c2n1 -2.32%, CC(=O)Oc1cc(C(F)(F)F)ccc1C(=O)O 8.47% [at 25.6 µM], N[C@@H](CSCc1ccccc1)C(=O)O -6.14% [at 11.4 µM], N[C@H](CCC(=O)NCC(=O)O)C(=O)O -5.94%, COc1ccccc1C1/C(=C(/O)c2ccccc2)C(=O)C(=O)N1CCO (configuration not stated) -5.34%, Cc1noc(COc2ccc(OCc3nc(C)no3)cc2)n1 -5.47%, C=CCC(C(=O)OC)(C(=O)OC)c1ccc([N+](=O)[O-])cn1 -25.4%, CCOc1ccc(-n2c(C)nc3cc(C(=O)NCc4ccco4)ccc32)cc1 -16.2%

AC50, active:
Cc1cnc(CNc2ncnc3ccc(-c4ccccc4C)cc23)cn1 3.98 µM, COc1ccccc1CNc1ncnc2ccc(-c3c(C)noc3C)cc12 12.6 µM, CC(=O)NCCNc1nc(-c2c(C)noc2C)nc2ccccc12 15.8 µM, O=C(NC1CCCC1)C(c1ccsc1)N(Cc1ccccc1)C(=O)Cc1cccs1 (configuration not stated) 2 µM, S=C(NCCSCc1c(Cl)cccc1Cl)Nc1ccccc1 7.08 µM, O=C(Nc1cccc(F)c1)N1CCCC2(CCN(S(=O)(=O)c3ccccc3)CC2)C1 12.6 µM, Cc1ccccc1-c1ccc2ncnc(N3CCN(C)CC3)c2c1 3.98 µM, CCCc1cc(C(=O)Cc2nc3ccccc3s2)c(O)cc1O 12.6 µM, O=C(CCCN1C(=O)c2cccc3cccc(c23)C1=O)N1CCc2ccccc2C1 5.01 µM, CNc1nc(C)cc(C)c1S(=O)(=O)c1ccc(Cl)cc1 4.47 µM, COC(=O)c1c(-c2ccccc2)csc1NC(=O)CSc1ncnc2sc(C)c(C)c12 8.91 µM, CCOC(=O)N1CCC(NC(=O)CCC(=O)N2CC(C)Oc3ccc(C)cc32)CC1 (configuration not stated) 8.91 µM

Source: PubChem BioAssay AID1851 (National Center for Advancing Translational Sciences (NCATS), 2009)
